Sampled rows, rich in hits. Any-hit rate of the full collection: about 1.4%.
SARS PLpro yeast-1: qHTS of Yeast-based Assay for SARS-CoV PLP; 0.19% of 330,000 active; Potency, µM (series often up to 32.9 µM), for inactives: at the highest dose activity, positive = growth rescue, hits mostly activators; S. cerevisiae expressing SARS-CoV PLpro, growth rescue; AID 485353, 2010; calls by dose curve; note: potency is the fitted concentration of half-maximal effect; 0% is about no effect; nearly all actives have a fitted effect of over 55% in size
AMA1 RON2 block: qHTS for Inhibitors of AMA1-RON; Towards Development of Antimalarial Drug Lead: Primary Screen. Plasmodium falciparum AMA1 (3D7) - RON2 peptide interaction. AlphaScreen AMA1-biotinylated RON2 peptide binding. Potency, µM (highest dose often 58.2 µM), for the others: at the top dose activity change, negative = inhibition, usual class: inhibitors. 0.2% of 360,000 active. AID 720542, 2013;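 note: potency is the fitted concentration of half-maximal effect; 0% = vehicle wells and -100% = peptide control; nearly all actives have a fitted effect of over 45% in size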
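AMA1 (3D7) with his tag at 25 nM final met compounds first, then biotinylated RON2 peptide at 25 nM; detection used donor plus acceptor beads, 10 µg/mL apiece, read by AlphaScreen after 30 min at room temperature.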
Vaccinia mCherry: qHTS for Stage-Specific Inhibitors of Vaccinia Orthopoxvirus: mCherry Reporter Primary qHTS | Potency, µM (doses to about 36.5 µM), inactives show at the top dose activity change, negative = inhibition, actives largely listed as inhibitors | AID 720579, 2013 | 0.63% of 310,000 active | Vaccinia virus mCherry reporter infection, fluorescence; calls by dose curve; tested in A549 cells; note: potency is the fitted concentration of half-maximal effect; % is set by controls: 0 for no effect and ±100 for the full control effect; nearly all actives have a fitted effect of over 35% in size
AmpC inh detg: qHTS Inhibitors of AmpC Beta-Lactamase (assay with detergent). P00811. Potency, µM (doses to about 114 µM), for inactives: top-dose activity change, negative = inhibition, hits mostly inhibitors. AmpC hydrolysis of nitrocefin, absorbance 480 nm, 0.01% Triton. 0.041% of 370,000 active. AID 485294, 2010;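 note: potency is the fitted concentration of half-maximal effect; 0% = no-compound wells and -100% = no-enzyme wells; nearly all actives have a fitted effect of over 25% in size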
Target sequence (P00811 whole entry, looked up): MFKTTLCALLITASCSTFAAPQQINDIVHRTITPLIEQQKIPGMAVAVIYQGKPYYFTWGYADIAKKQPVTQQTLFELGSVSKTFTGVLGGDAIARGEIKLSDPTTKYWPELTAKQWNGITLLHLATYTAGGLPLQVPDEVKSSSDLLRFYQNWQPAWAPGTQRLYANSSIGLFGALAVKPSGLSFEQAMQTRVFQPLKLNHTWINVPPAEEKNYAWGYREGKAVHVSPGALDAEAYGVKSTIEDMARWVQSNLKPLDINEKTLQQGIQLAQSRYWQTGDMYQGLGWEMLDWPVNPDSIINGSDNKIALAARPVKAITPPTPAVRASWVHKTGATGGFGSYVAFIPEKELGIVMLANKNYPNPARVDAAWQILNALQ
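20 mM phosphate pH 7.0 + 0.01% (detergent screen) or 0.0001% Triton X-100; 5.3 nM AmpC reagent; cpd preinc 15 min RT; nitrocefin (800 uM stock) to start; A480 q20 s × 4 min; Activity was normalised to no-enzyme and no-compound control wells.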
AmpC inh no detg: qHTS Inhibitors of AmpC Beta-Lactamase (assay without detergent) | AID 485341, 2010 | P00811 | AmpC nitrocefin hydrolysis, absorbance 480 nm, 0.0001% Triton | Potency, µM (titrated, usually from 57.1 µM), inactives show at the top dose activity change, negative = inhibition, hits mostly inhibitors | 0.52% of 330,000 active;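 note: potency is the fitted concentration of half-maximal effect; plate controls were no compound for no effect and no enzyme for full effect; nearly all actives have a fitted effect of over 20% in size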
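AmpC (5.3 nM in the dispensed reagent) in 20 mM phosphate pH 7.0 with 0.01% (detergent screen) or 0.0001% Triton X-100 was preincubated with compounds for 15 min at room temperature. Nitrocefin was then added from an 800 uM solution, and hydrolysis was followed at 480 nm.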
VACV Venus inh: qHTS for Stage-Specific Inhibitors of Vaccinia Orthopoxvirus: Venus Reporter Primary qHTS; 0.46% of 330,000 active; Vaccinia virus Venus reporter expression, fluorescence; Potency, µM (doses to about 36.5 µM), without a hit: at the top dose activity change, negative = inhibition, usual class: inhibitors; calls by dose curve; tested in A549 cells; note: potency is the fitted concentration of half-maximal effect; % is set by controls: 0 for no effect and ±100 for the full control effect; nearly all actives have a fitted effect of over 30% in size
SARS PLpro yeast-2: qHTS of Yeast-based Assay for SARS-CoV PLP: Hit Validation; shares compounds with SARS PLpro yeast-1; yeast expressing SARS-CoV PLpro, growth phenotype rescue; calls only; 19% of 1,000 active; AID 652038, 2013; call rule not given here
* marks the source's active call; other numbers are inactive results; i = inactive; ? = inconclusive; . = no result given; + = active, no number; [ ] = another dose, or the depositor's remark. Unless noted, calls come from the whole dose curve; as a rule, active = well fitted curve in the direction sought with a large enough effect; inconclusive = small, poorly fitted or top-dose-only effect, or another doubt; inactive = no such curve, though single readings can be large; an effect the other way counts as inactive or inconclusive.

SMILES | SARS PLpro yeast-1 | AMA1 RON2 block | Vaccinia mCherry | AmpC inh detg | AmpC inh no detg | VACV Venus inh | SARS PLpro yeast-2
COc1cccc(OC)c1Nc1nc(C)nc2c1nnn2Cc1ccccc1Cl | -2% | 0% | 1% | 3% | -4% | 6% | .
S=C(Nc1ccccc1)N1CCCCCC1 | 17% | -16% | -11% | ? | -3% | -4% | .
COC(=O)c1ccc(CN2CCOc3ccc(CN4CCC(O)(c5cccnc5)CC4)cc3C2)cc1 | . | . | -26% | . | . | -26% | .
CCN(CC)S(=O)(=O)c1cc(C(=O)OCC(=O)Nc2c(F)cccc2F)ccc1F | ? | 10% | i | -11% | -15% | -3% | i
Cc1ccc(CN2CCC(C3(c4ccccn4)NC(=O)N(CC4CCCO4)C3=O)CC2)cc1C (stereo not drawn) | . | . | -4% | . | . | -17% | .
CCOc1cc(CNCCSc2nnnn2C)cc(Br)c1OCc1ccc(F)cc1 | ? | -10% | -12% | -14% | 173% | -25% | i
C#CC[N+](C)(C)CCCCCCCC | 2% | -24% | . | 0% | 1% | . | .
CCC[N+](C)(C)c1ccc(/C=C/c2ccncc2)cc1 | . | . | 211% | . | . | i | .
Cc1sc2ncnc(N/N=C/c3cccc(O)c3)c2c1C | 22% | 52% | -5% | -10% | 1% | -23% | .
CNC(=S)N/N=C(\C)c1ccc2c(c1)OCCO2 | ? | 45%[11.6 µM] | -19% | -5% | -20% | -22% | +
COc1cc(NC(=O)c2cccc([N+](=O)[O-])c2C)ccc1NC(=O)c1ccco1 | 2.8µM* | 20% | i | -11% | -40% | -23% | i
CC(C)COc1cccc(C(=O)N(C)CC(=O)Nc2cccc3ccccc23)c1 | 14µM* | -16% | -24% | . | 48% | -16% | i
O=C(O)/C=C\C(=O)Nc1ccc(Oc2ccccc2)cc1 | -17% | -15% | . | 1% | -15% | . | .
COC(=O)c1sc(=S)sc1C(=O)OC | 6.3µM* | -2% | i | -11% | -13% | -11% | ?
Cc1ccc2c(c1)cc(CN(C)Cc1nc(C)cs1)c(=O)n2C | . | . | -13% | . | . | -11% | .
CCc1nccn1CCC(=O)N1CCCC(Nc2ccc(C(C)C)cc2)C1 (stereo not drawn) | . | -11% | -2% | 5% | 71% | -16% | i
O=c1ccn([C@@H]2O[C@H](COP(=O)(O)O)[C@@H](O)[C@H]2O)c(=O)[nH]1 | . | . | i | . | . | -12% | .
COc1cccc(C(=O)NCCSc2c(-c3ccc(F)cc3)[nH]c3ccccc23)c1OC | . | . | -11% | 9% | . | -16% | .
c1cc2c(cc1Cc1cncc(Cc3ccc4c(c3)OCO4)c1)OCO2 | . | . | -18% | . | . | -13% | .
Cc1ccc(CNC(=O)c2cn(C3CCCCC3)c(=O)c3c2c2ccccc2n3C)o1 | ? | 8% | -23% | -9% | -28% | -13% | +
Cc1ccc2oc(-c3ccc(C)c(NC(=O)COc4ccccc4C)c3)nc2c1 | . | . | -8% | . | . | -21% | .
COC(=O)C1=C(C)NC(C)=C([N+](=O)[O-])[C@H]1c1ccccc1C(F)(F)F | . | . | 11% | . | . | -13% | .
O=C(CCS(=O)(=O)c1ccc(Br)cc1)N1CCN(Cc2ccccc2)CC1 | 5% | -4% | . | 0% | 108% | ? | .
COc1ccc(CNC(=O)C[C@H]2C[C@H](C(=O)N3CCOCC3)[C@@]3(CCC4CCCC4)c4[nH]c5cc(CCC(=O)N(C)C)ccc5c4CCN3C2=O)cc1OC | ? | -7% | i | . | 226% | 0% | i
COc1cc(/C=N/NC(=O)/C(=C/c2ccccc2)CCO)ccc1O | 7% | 21% | -13% | -12% | -13% | -11% | .

Bioassay records from PubChem BioAssay.
